These results are taken from ChEMBL document CHEMBL1961873, “Compounds: GSK PKIS; Assays: Nanosyn kinase panel” (2012).

Structures are written as SMILES.

In experiment [1] the target is Protein kinase C gamma type (Homo sapiens) (UniProt P05129). Particulars: at 1 µM.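 Further: each value is an averaged percent inhibition of the enzyme.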
Experiment [2] addresses T1, Protein kinase C iota type (Homo sapiens) (UniProt P41743).
T1 sequence (whole entry): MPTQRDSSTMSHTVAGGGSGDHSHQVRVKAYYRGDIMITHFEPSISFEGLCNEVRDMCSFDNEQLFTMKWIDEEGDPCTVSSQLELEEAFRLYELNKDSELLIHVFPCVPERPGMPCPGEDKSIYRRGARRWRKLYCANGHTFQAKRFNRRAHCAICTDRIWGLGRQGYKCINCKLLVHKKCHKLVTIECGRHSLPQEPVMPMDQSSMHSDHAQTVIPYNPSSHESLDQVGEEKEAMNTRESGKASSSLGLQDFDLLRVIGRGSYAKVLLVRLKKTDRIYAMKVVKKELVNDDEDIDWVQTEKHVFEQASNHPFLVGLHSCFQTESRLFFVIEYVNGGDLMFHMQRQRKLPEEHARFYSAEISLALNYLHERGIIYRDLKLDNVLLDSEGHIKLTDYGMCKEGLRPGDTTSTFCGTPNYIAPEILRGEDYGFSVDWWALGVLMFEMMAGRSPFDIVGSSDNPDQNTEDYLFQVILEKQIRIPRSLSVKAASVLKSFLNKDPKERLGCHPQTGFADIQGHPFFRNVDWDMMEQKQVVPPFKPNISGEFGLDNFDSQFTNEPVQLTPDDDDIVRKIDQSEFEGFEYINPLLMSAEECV
Particulars: at 0.1 µM.

Experiment [3] deals with T1, Protein kinase C iota type (Homo sapiens). Particulars: at 1 µM.
The target of experiment [4] is Protein kinase C theta type (Homo sapiens) (UniProt Q04759). Particulars: at 0.1 µM.
The target is the same in experiment [5]. Particulars: at 1 µM.
The target in experiment [6] is Protein kinase C beta type (Homo sapiens) (UniProt P05771). Particulars: at 0.1 µM.
Experiment [7] shares this target. Particulars: at 1 µM.
Experiment [8] addresses T2, Serine/threonine-protein kinase D1 (Homo sapiens) (UniProt Q15139).
T2 sequence (whole entry): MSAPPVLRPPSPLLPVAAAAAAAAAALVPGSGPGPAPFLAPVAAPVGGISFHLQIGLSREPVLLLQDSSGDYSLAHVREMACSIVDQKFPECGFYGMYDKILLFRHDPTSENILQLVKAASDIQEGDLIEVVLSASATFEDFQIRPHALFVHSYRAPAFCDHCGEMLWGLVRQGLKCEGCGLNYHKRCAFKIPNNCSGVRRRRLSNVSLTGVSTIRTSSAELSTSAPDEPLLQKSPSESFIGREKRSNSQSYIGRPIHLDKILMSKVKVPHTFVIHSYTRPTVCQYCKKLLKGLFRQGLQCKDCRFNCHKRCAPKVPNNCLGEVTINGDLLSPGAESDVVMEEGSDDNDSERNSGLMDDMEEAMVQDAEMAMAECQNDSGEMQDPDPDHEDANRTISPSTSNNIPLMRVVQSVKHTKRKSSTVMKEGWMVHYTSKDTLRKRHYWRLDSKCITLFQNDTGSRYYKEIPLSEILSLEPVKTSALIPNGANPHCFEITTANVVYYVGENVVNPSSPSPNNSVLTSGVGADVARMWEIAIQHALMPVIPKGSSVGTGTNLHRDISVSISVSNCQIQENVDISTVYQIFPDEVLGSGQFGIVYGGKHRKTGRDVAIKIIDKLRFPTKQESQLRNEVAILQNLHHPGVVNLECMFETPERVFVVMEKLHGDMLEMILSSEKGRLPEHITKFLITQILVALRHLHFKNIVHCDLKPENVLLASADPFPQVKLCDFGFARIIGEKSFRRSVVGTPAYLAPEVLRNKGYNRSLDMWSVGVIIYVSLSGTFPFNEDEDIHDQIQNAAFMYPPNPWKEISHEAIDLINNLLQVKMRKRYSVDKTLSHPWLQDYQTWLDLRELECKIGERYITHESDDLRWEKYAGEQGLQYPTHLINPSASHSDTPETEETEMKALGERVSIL
Particulars: at 0.1 µM.

Experiment [9] addresses T2, Serine/threonine-protein kinase D1 (Homo sapiens). Particulars: at 1 µM.
Experiment [10] addresses T3, Serine/threonine-protein kinase D2 (Homo sapiens) (UniProt Q9BZL6).
T3 sequence (whole entry): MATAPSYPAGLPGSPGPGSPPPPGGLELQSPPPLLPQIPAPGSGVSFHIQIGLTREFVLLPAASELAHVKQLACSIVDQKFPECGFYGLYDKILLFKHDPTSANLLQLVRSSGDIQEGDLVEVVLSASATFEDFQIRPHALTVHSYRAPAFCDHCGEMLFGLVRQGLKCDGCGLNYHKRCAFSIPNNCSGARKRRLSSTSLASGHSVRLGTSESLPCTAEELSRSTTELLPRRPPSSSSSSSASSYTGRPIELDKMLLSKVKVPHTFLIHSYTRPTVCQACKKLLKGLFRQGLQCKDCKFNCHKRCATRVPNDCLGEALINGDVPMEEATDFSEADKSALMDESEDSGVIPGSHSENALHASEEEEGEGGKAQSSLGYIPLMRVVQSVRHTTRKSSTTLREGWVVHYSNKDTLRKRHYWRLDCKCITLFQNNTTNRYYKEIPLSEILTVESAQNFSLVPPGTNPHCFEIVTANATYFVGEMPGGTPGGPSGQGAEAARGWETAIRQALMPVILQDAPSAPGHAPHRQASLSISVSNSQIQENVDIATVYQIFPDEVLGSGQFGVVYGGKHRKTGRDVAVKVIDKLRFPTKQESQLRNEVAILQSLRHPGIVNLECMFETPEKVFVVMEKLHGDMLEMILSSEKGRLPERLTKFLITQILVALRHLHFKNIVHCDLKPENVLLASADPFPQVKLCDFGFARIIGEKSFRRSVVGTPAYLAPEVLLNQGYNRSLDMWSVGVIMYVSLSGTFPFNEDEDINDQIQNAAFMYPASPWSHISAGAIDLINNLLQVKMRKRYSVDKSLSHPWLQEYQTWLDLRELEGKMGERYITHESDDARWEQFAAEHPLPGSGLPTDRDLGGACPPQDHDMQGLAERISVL
Particulars: at 0.1 µM.

Experiment [11] deals with T3, Serine/threonine-protein kinase D2 (Homo sapiens). Particulars: at 1 µM.
For experiment [12], the target named is T4, Serine/threonine-protein kinase D3 (Homo sapiens) (UniProt O94806).
T4 sequence (whole entry): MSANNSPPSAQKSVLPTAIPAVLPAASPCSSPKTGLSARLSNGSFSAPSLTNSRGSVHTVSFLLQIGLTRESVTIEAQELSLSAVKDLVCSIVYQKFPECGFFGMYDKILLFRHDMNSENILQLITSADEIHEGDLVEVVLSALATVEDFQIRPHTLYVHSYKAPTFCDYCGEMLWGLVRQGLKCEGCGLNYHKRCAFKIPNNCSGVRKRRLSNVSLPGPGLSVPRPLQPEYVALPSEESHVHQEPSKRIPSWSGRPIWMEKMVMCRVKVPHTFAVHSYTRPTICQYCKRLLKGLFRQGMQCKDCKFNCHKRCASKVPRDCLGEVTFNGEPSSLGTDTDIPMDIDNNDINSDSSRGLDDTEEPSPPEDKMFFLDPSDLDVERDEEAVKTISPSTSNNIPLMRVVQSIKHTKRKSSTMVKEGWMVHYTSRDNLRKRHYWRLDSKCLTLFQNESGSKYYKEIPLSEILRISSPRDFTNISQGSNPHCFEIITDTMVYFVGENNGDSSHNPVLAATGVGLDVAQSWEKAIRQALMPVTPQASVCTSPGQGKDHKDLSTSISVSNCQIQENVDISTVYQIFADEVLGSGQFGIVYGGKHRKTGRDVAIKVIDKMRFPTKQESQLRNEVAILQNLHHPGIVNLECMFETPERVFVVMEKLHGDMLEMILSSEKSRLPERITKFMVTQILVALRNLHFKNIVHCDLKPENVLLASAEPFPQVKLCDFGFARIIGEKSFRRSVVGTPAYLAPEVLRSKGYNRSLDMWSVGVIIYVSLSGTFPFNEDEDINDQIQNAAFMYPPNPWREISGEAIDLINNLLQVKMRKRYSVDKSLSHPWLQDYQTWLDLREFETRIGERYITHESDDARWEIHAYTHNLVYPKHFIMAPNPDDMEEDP
Particulars: at 0.1 µM.

In experiment [13] the target is T4, Serine/threonine-protein kinase D3 (Homo sapiens). Particulars: at 1 µM.
Experiment [14] addresses T5, cGMP-dependent protein kinase 1 (Homo sapiens) (UniProt Q13976).
T5 sequence (whole entry): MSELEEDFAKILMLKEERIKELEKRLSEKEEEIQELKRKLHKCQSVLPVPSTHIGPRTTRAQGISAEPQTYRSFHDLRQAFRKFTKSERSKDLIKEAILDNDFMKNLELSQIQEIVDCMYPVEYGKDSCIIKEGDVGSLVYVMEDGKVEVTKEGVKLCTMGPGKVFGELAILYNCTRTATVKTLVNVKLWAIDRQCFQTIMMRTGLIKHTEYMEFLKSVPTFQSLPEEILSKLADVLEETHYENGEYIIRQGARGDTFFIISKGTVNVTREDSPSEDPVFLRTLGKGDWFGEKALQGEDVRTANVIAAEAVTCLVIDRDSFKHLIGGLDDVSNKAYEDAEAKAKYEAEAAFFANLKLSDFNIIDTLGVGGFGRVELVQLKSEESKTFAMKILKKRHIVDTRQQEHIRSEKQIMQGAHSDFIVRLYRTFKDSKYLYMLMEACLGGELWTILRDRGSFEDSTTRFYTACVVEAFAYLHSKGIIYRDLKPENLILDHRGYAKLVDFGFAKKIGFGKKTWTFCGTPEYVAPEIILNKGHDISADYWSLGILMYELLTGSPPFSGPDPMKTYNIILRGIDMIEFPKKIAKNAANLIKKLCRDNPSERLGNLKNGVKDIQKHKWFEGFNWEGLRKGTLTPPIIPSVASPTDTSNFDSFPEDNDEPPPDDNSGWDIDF
Particulars: at 0.1 µM.

The target in experiment [15] is T5, cGMP-dependent protein kinase 1 (Homo sapiens). Particulars: at 1 µM.
The target of experiment [16] is T6, cGMP-dependent protein kinase 2 (Homo sapiens) (UniProt Q13237).
T6 sequence (whole entry): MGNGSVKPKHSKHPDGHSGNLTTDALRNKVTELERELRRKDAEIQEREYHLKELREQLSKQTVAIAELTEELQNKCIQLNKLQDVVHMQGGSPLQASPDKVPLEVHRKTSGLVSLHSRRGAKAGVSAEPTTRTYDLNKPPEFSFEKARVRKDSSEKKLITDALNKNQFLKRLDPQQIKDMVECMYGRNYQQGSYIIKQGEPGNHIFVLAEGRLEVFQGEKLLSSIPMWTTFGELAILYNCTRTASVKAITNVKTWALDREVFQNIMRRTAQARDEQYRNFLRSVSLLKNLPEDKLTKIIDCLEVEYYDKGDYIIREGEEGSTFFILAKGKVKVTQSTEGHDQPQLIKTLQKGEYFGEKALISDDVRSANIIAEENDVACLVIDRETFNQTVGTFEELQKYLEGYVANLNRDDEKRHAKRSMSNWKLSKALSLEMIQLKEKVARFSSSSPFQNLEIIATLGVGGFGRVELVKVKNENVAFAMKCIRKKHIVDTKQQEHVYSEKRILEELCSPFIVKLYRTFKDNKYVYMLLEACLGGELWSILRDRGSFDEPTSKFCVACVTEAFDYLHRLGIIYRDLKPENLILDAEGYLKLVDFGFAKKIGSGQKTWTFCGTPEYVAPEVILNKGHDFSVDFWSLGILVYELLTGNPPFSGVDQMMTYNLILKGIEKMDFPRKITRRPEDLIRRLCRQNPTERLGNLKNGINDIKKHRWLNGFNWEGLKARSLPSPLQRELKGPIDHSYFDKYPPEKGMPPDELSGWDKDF
Particulars: at 0.1 µM.

Experiment [17] deals with T6, cGMP-dependent protein kinase 2 (Homo sapiens). Particulars: at 1 µM.
Experiment [18] has as its target T7, cAMP-dependent protein kinase catalytic subunit PRKX (Homo sapiens) (UniProt P51817).
T7 sequence (whole entry): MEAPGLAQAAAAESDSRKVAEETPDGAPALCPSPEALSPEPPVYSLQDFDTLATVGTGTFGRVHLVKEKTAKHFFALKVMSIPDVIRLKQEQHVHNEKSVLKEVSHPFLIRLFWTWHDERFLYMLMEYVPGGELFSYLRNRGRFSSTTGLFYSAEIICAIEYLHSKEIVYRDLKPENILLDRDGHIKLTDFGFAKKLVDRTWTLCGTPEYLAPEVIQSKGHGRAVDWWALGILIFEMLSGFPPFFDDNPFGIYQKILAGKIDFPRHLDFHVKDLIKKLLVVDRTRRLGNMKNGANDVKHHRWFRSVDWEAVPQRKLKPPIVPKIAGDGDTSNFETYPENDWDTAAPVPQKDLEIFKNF
Particulars: at 0.1 µM.

The target in experiment [19] is T7, cAMP-dependent protein kinase catalytic subunit PRKX (Homo sapiens). Particulars: at 1 µM.
Experiment [20] has as its target Rho-associated protein kinase 1 (Homo sapiens) (UniProt Q13464). Particulars: at 0.1 µM.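 Further: values are mean percent inhibition of ROCK1.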

Sequence of Protein kinase C beta type (Homo sapiens) (P05771 2-671 limits assumed): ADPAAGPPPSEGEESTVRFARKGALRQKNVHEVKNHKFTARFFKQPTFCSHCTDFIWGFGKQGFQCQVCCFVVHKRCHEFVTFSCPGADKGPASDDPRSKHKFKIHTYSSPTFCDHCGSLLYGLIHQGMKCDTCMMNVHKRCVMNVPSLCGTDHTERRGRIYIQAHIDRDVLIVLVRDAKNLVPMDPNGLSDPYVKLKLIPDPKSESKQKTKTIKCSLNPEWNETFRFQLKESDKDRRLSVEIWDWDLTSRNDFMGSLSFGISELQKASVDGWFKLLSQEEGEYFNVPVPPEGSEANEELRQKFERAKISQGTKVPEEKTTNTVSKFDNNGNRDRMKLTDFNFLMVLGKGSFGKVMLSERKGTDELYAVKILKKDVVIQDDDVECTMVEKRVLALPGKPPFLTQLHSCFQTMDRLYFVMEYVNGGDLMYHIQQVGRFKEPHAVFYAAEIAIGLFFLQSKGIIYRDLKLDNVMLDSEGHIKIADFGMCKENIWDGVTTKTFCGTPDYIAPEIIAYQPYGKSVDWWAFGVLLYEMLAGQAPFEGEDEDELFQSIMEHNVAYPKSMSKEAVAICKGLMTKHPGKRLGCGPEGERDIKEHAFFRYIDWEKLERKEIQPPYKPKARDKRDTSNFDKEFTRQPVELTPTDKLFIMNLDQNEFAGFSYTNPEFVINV
Sequence of Protein kinase C theta type (Homo sapiens) (Q04759 whole entry, looked up): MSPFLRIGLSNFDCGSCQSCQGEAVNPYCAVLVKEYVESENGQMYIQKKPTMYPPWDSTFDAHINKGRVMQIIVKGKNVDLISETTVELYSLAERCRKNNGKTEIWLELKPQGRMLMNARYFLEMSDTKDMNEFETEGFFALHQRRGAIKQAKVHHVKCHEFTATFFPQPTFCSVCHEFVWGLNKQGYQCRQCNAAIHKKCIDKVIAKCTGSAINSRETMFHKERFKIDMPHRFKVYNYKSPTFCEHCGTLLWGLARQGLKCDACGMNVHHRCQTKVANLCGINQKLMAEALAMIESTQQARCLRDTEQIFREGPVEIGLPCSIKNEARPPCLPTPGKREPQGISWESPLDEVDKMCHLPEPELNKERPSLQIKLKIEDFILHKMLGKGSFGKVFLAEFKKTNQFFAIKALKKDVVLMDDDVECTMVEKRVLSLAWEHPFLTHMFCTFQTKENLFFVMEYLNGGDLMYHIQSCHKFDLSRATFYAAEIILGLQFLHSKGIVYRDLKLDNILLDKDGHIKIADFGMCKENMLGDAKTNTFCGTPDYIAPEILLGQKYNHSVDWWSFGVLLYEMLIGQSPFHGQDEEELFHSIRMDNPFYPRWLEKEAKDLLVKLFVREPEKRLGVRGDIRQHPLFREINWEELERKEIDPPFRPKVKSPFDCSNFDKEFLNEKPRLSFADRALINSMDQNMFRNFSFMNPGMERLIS
Sequence of Rho-associated protein kinase 1 (Homo sapiens) (Q13464 2-1354 limits assumed): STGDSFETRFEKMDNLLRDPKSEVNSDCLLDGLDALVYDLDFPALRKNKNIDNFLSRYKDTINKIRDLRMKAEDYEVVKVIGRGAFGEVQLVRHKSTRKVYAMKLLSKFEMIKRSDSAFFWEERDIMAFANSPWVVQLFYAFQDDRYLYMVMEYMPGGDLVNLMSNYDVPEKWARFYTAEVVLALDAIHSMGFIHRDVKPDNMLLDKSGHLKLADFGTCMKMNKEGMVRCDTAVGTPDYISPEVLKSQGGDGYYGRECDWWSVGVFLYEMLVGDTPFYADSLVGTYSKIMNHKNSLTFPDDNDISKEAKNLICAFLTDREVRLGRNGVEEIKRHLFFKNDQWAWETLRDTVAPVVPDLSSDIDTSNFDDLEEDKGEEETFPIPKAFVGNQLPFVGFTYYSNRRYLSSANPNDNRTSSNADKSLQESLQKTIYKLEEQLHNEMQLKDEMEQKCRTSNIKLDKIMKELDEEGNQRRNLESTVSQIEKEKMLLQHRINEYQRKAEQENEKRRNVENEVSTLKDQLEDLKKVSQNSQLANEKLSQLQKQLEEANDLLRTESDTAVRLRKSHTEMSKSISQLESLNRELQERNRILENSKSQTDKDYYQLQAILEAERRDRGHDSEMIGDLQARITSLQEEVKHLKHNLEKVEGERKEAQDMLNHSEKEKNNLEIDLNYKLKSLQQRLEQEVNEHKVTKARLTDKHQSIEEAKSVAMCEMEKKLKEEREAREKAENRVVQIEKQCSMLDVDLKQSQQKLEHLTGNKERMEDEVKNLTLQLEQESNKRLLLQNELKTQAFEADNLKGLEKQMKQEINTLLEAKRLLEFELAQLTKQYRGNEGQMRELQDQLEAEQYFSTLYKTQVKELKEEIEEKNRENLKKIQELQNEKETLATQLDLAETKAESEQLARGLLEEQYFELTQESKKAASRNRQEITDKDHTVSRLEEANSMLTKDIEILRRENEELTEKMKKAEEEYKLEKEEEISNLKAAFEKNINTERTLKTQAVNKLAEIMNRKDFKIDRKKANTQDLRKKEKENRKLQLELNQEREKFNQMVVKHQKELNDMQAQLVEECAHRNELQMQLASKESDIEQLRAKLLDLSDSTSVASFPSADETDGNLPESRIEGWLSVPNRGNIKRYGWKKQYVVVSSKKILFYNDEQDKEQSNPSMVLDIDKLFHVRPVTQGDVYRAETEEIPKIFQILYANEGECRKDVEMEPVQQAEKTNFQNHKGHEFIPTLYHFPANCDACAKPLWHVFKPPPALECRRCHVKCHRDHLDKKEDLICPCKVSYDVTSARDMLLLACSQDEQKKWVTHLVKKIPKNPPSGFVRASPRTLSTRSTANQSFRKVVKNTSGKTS

`CCn1c(-c2nonc2N)nc2cncc(C(=O)NCCNC)c21`: the inhibition in [1] is 35.3%; in experiment [2], 9.63%; in [3], 40%; in [4] it was 8.91%; in experiment [5], 39.2%; in experiment [6] it was 21.1%. Moreover, the inhibition in experiment [7] amounted to 61%; in experiment [8], 5.32%; in [9], 8.53%; in [10], 5.41%; in experiment [11], 5.38%; in [12], 5.66%. Moreover, the inhibition in [13] stood at 6.85%; in experiment [14] it was 36.2%; in experiment [15], 70%; in experiment [16], 61.7%; in experiment [17], 73.8%; in [18] it was 18.4%. In addition, the inhibition came to 63.9% in experiment [19] and 71.8% in [20].

The term inhibition denotes the percentage by which the read-out fell short of the control. The low end stands for little suppression, the high end for strong suppression.
